Measurements reported in PubChem BioAssay (Tox21).
Several values for one entry are separate records, joined by “and”; a condition that tells them apart may be missing. Identical values can stand only once. Results filed as inconclusive are left out. Entries that show only a call come without a potency. Some compounds were tested as several samples or in several runs, with calls that do not always agree. Activity calls are given as the source filed them. Unless noted, calls come from the whole dose curve; as a rule, active = well fitted curve in the direction sought with a large enough effect in the repeat runs; inconclusive = weak or mixed curves; inactive = no such curve, though single readings can be large; an effect the other way counts as inactive or inconclusive.

Key:
[1] = qHTS assay to identify small molecule antagonists of the glucocorticoid receptor (GR) signaling pathway - cell viability counter screen (AID 720693); note: nearly all actives have a fitted effect of over 55% in size; note: potency is the fitted concentration of half-maximal effect
[2] = qHTS assay for identifying genotoxic compounds that show differential cytotoxicity against isogenic chicken DT40 cell lines with known DNA damage response pathways - wild type cell line (AID 743012); note: nearly all actives have a fitted effect of over 60% in size; note: potency is the fitted concentration of half-maximal effect
Outline: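 Using parental DT40 (300 cells/well), compounds delivered in DMSO incubate 40 h at 37 C/5% CO2. CellTiter-Glo reagent then stands 30 min at room temperature, and luminescence gives cell viability.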

[3] = qHTS assay for identifying genotoxic compounds that show differential cytotoxicity against isogenic chicken DT40 cell lines with known DNA damage response pathways - Rev3 mutant cell line (AID 743014); note: nearly all actives have a fitted effect of over 55% in size; note: potency is the fitted concentration of half-maximal effect
[4] = qHTS assay for identifying genotoxic compounds that show differential cytotoxicity against isogenic chicken DT40 cell lines with known DNA damage response pathways - Rad54/Ku70 mutant cell line (AID 743015); note: nearly all actives have a fitted effect of over 60% in size; note: potency is the fitted concentration of half-maximal effect
[5] = qHTS assay to identify small molecule antagonists of the androgen receptor (AR) signaling pathway - cell viability counter screen (AID 743033; note: nearly all actives have a fitted effect of over 45% in size; note: potency is the fitted concentration of half-maximal effect)
[6] = target: Androgen receptor (Homo sapiens) (UniProt P10275); experiment: qHTS assay to identify small molecule antagonists of the androgen receptor (AR) signaling pathway (AID 743035; active = well fitted inhibition curve with a large enough effect in the signal ratio in the repeat runs, not every such curve was filed as active; the % refers to the signal ratio)
Sequence of Androgen receptor (Homo sapiens) (P10275 whole entry, looked up): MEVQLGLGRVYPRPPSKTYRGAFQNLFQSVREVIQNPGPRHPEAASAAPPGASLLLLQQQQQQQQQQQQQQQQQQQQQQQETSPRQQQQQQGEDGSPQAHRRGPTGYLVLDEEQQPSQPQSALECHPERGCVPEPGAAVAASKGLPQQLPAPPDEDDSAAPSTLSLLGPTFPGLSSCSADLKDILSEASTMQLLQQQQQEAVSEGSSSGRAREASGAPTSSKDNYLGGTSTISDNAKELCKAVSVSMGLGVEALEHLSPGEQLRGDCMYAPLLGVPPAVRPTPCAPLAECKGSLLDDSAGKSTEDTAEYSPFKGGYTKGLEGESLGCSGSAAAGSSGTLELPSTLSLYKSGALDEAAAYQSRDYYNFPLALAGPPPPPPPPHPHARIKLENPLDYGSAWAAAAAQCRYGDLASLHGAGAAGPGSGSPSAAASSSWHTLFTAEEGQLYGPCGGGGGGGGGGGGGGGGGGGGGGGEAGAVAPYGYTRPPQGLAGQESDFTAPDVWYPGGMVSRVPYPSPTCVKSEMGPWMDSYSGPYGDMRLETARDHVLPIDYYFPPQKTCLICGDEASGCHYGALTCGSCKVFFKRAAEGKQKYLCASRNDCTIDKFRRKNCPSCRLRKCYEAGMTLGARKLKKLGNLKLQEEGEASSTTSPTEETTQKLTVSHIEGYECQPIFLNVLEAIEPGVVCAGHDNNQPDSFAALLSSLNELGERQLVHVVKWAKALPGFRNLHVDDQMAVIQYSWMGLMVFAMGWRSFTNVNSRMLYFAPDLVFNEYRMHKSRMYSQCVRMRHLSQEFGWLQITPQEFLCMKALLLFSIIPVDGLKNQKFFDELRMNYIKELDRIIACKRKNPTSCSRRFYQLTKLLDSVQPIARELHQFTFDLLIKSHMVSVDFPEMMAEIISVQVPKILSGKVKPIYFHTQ
Outline: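 Using qHTS, AR-UAS-bla GripTite HEK293 cells received compound, then R1881, and were cultured 16 h at 37C/5% CO2 before a 2 h room-temperature LiveBLAzer B/G FRET substrate step and fluorescence measurement.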

[7] = target: Androgen receptor (Homo sapiens) (UniProt P10275); experiment: qHTS assay to identify small molecule agonists of the androgen receptor (AR) signaling pathway (AID 743036; active = well fitted activation curve with a large enough effect in the signal ratio in the repeat runs, with a control signal flat, not every such curve was filed as active; the % refers to the signal ratio)
Outline: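 Activation was read as beta-lactamase FRET signal from LiveBLAzer B/G substrate, added for 2 h at room temperature. Before that, GeneBLAzer AR-UAS-bla GripTite (HEK293) cells had 16 h compound exposure at 37C.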

[8] = target: Androgen receptor (Homo sapiens) (UniProt P10275); experiment: qHTS assay to identify small molecule agonists of the androgen receptor (AR) signaling pathway using the MDA cell line (AID 743040; note: nearly all actives have a fitted effect of over 20% in size)
Outline: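 After a 5 h incubation at 37C and 0% CO2, MDA-kb2 reporter cells were dosed with compounds in DMSO and kept 16 h under the same conditions. Luciferase activity was then read as luminescence with ONE-Glo.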

[9] = qHTS assay to identify small molecule antagonists of the androgen receptor (AR) signaling pathway using the MDA cell line - cell viability counter screen (AID 743041; note: nearly all actives have a fitted effect of over 45% in size)
Outline: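 R1881-driven MDA-kb2 AR-luc cells, 3,000/well, were dosed with library compounds for 16 h; cell health came from CellTiter-Fluor fluorescence in the reporter wells.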

[10] = target: Androgen receptor (Homo sapiens) (UniProt P10275); experiment: qHTS assay to identify small molecule antagonists of the androgen receptor (AR) signaling pathway using the MDA cell line (AID 743042; note: nearly all actives have a fitted effect of over 55% in size)
Outline: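 Antagonist mode: compounds plus R1881 agonist added to MDA-kb2 AR-luc cells, incubated 16 h at 37C. Luciferase reporter luminescence quantified, with multiplexed CellTiter-Fluor readout for cell viability.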

Row | Structure (SMILES) | Potency [1] | Potency [2] | Potency [3] | Potency [4] | Potency [5] | Potency [6] | Potency [7] | outcome [8] | Potency [9] | Potency [10]
1 | CN(C)c1ccc(C(=C2C=CC(=[N+](C)C)C=C2)c2ccccc2)cc1 | 195 nM (active) | 1.06 µM (active) and 13.7 nM (active) | 1.19 µM (active) and 7.7 nM (active) | 1.5 µM (active) and 10.9 nM (active) | 155 nM (active) | – | – | – | – | –
2 | O=C(OCc1ccccc1)c1ccc(O)cc1 | inactive | inactive | inactive | 61.1 µM (active) | inactive | – | – | – | – | –
3 | CC(C(O)c1ccc(O)cc1)N1CCC(Cc2ccccc2)CC1 (stereo not given) | inactive | 2.11 µM (active) | 335 nM (active) | 0.668 µM (active) | inactive | – | – | – | – | –
4 | C1COC(NC(C2CC2)C2CC2)=N1 | inactive | inactive | – | – | – | – | – | – | – | –
5 | NNCCc1ccccc1 | inactive | inactive | inactive | inactive | inactive | – | – | – | – | –
6 | CC(=O)N[C@@H](CS)C(=O)O | inactive | inactive | inactive | inactive | inactive | – | – | – | – | –
7 | Cc1cc(Cc2cc(C)cc(C(C)(C)C)c2O)c(O)c(C(C)(C)C)c1 | 12.4 µM (active) and 13.8 µM (active) | 15.4 µM (active) and 17.2 µM (active) | 13.8 µM (active) and 19.3 µM (active) | 9.74 µM (active) and 15.4 µM (active) | 22000 nM (active) | – | – | – | – | –
8 | COC(=O)c1cccc(C(=O)OC)c1 | inactive | inactive | inactive | inactive | inactive | inactive | inactive | inactive | inactive | inactive
9 | COc1ccc(CCN(C)CCCC(C#N)(c2ccc(OC)c(OC)c2)C(C)C)cc1OC (stereo not given) | inactive | 13.3 µM (active) and 54.4 µM (active) | 23.7 µM (active) and 27.3 µM (active) | – | – | – | – | – | – | –
10 | c1ccc2n[nH]nc2c1 | inactive | inactive | inactive and 61.1 µM (active) | inactive | inactive | – | – | – | – | –
11 | Clc1ccc2c(c1)C(N1CCNCC1)=Nc1ccccc1O2 | inactive | 26.6 µM (active) and 7.7 µM (active) | 29.8 µM (active) and 9.69 µM (active) | 26.6 µM (active) and 10.9 µM (active) | inactive | – | – | – | – | –
12 | [Cl][In]([Cl])[Cl] | inactive | inactive | inactive | inactive | inactive | – | – | – | – | –
